Bioassay records: PubChem BioAssay, National Center for Advancing Translational Sciences (NCATS)
Tau fluor cs: counter-screen for tau fibril formation inhibitors | actives 0.93% (n = 280,000) | tau K18 P301L Alexa594 fluorescence, heparin fibrillization | Potency, µM (titrated, usually from 57.7 µM), without a hit: top-dose activity change, negative = decrease; further: nearly all actives have a fitted effect of over 55% in size
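Human K18 P301L tau (15 uM unlabeled plus 0.24 uM Alexa 594-labeled, final) in 100 mM sodium acetate pH 7 was mixed with compound and 20 uM heparin and incubated 6 hr at 37 C.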
HPGD inh: blocks human HPGD enzyme activity; P15428; purified HPGD, NADH fluorescence kinetic, PGE2 substrate; Potency, µM, for the others: top-dose activity change, negative = inhibition, usual class: inhibitors; actives 4.3% (n = 150,000); AID 894; active means well fitted inhibition curve with a large enough effect, not every such curve was filed as active; inconclusive means small, poorly fitted or top-dose-only effect, or another doubt; inactive means no such curve, though single readings can be large or run the other way
Target sequence (P15428 whole entry, looked up): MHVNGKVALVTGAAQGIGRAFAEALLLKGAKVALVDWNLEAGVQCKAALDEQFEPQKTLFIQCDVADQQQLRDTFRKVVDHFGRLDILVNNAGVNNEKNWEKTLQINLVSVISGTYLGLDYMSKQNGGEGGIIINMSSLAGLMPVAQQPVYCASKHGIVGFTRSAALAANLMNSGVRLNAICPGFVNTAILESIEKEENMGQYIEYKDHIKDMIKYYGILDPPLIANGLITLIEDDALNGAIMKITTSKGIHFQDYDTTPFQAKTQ
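20 nM HPGD preincubated 15 min at room temperature with compound in 50 mM Tris-HCl pH 8, 0.01% Tween 20. Started with 1 mM NAD+ and 30 uM prostaglandin E2; NADH fluorescence (360/450 nm) read 5 times over 30-s intervals, last minus first.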
Tau ThT inhib: tau fibrillization inhibition (ThT binding) | recombinant tau K18 P301L, heparin-induced fibrillization, ThT fluorescence | Potency, µM (doses to about 57.4 µM), inactives show at the top dose activity, negative = inhibition, actives largely listed as inhibitors | actives 2.1% (n = 270,000); further: nearly all actives have a fitted effect of over 55% in size
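ThT emission at 510 nm, taken 1 hr after adding 30 uM dye, quantifies aggregates formed when 20 uM heparin acts on human tau K18 P301L for 6 hr at 37 C.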
ALDH1A1 block: ALDH1A1 (human) enzyme inhibition. Potency, µM (highest dose often 75.3 µM), inactives show top-dose activity, negative = inhibition, hits mostly inhibitors. Purified ALDH1A1, NADH fluorescence, propionaldehyde substrate. P00352. actives 7.3% (n = 220,000); active means well fitted inhibition curve with a large enough effect, not every such curve was filed as active; inconclusive means small, poorly fitted or top-dose-only effect, or another doubt; inactive means no such curve, though single readings can be large or run the other way;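 further: plate controls were no enzyme wells and a reference inhibitor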
Target sequence (P00352 whole entry, looked up): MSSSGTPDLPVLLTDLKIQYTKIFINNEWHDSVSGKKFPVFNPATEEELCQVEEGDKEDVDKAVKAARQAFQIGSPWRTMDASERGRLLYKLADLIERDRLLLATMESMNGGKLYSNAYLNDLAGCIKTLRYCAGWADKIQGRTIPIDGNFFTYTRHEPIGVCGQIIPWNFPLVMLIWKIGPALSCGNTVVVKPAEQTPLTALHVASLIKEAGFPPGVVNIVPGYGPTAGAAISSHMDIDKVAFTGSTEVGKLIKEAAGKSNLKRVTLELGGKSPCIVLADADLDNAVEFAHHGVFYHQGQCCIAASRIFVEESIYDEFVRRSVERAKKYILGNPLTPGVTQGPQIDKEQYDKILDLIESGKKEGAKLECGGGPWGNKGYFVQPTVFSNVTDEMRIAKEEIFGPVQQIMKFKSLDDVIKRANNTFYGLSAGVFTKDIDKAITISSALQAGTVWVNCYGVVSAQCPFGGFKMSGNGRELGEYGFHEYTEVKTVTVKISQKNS
Tau fibril FP: tau fibrillization inhibition (FP) | P10636 | K18 P301L tau heparin fibrillization, Alexa594 FP, 6 h | Potency, µM (doses to about 57.7 µM), for the others: at the top dose activity, negative = inhibition, actives largely listed as inhibitors | actives 0.39% (n = 280,000) | AID 1468; further: nearly all actives have a fitted effect of over 55% in size
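Steps: dispense K18 P301L tau (15 uM plus 0.24 uM Alexa 594 tracer, final) in pH 7 sodium acetate; add compound; add heparin (20 uM final); incubate 6 hr, 37 C; add ThT (30 uM final); after 1 hr ambient, read FP.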
JMJD2E inh: blocks human JMJD2E demethylase activity | B2RXH2 | JMJD2E catalytic domain, FDH-coupled NADH fluorescence (FDH is formaldehyde dehydrogenase) | Potency, µM (top dose mostly 57.1 µM), for inactives: at the highest dose activity change, negative = inhibition, actives largely listed as inhibitors | actives 1.6% (n = 230,000); active means well fitted inhibition curve with a large enough effect, not every such curve was filed as active; inconclusive means small, poorly fitted or top-dose-only effect, or another doubt; inactive means no such curve, though single readings can be large or run the other way;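 further: 0% = wells with enzyme and -100% = buffer wells without enzyme; nearly all actives have a fitted effect of over 50% in size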
Numbers without * were called inactive; [ ] = dose if it differs, or a comment. Compounds with a hit are over-represented: about 9.9% of the library has one in this group of screens. Unless noted, the call rests on the fitted dose curve; in most records, active means well fitted curve in the direction sought with a large enough effect; inconclusive means small, poorly fitted or top-dose-only effect, or another doubt; inactive means no such curve, though single readings can be large; an effect the other way counts as inactive or inconclusive. Unless noted, on the % scale 0 is the no-effect control and ±100 the full control effect; potency means the concentration at half of the fitted maximal effect.

`O=C(Nc1ccc(Oc2ccccc2)cc1)C1CC1` gave Tau fluor cs -18.3%, Tau ThT inhib -9.0%, ALDH1A1 block 4.6%, Tau fibril FP -11.7% and JMJD2E inh -5.1%.
`CCOC(=O)c1c(NC(=O)Cn2nnc3ccccc32)sc2c1CCC(C)C2` (stereo unspecified) gave Tau fluor cs -23.7%, HPGD inh -25.5%, Tau ThT inhib -22.3%, ALDH1A1 block -1.6%, Tau fibril FP -14.2% and JMJD2E inh inconclusive.
Screening COC(=O)c1c(NC(=O)c2ccco2)sc2c1CCC2 returned Tau fluor cs -13.9%, HPGD inh inconclusive, Tau ThT inhib inconclusive, ALDH1A1 block inconclusive, Tau fibril FP -4.9% and JMJD2E inh inconclusive.
Screening COc1ccc(-c2[nH]ncc2Oc2ccccc2OC)c(O)c1 returned Tau fluor cs 25.1µM*[quencher], HPGD inh -28.2%, Tau ThT inhib -11.3%, ALDH1A1 block -0.9%, Tau fibril FP 14.0% and JMJD2E inh -0.8%.
`COC(=O)C1=C(C)Nc2nnnn2C1c1cccs1` (stereo unspecified) gave Tau fluor cs 2.3%, HPGD inh 15.8µM*, Tau ThT inhib 6.9%, ALDH1A1 block 2.82µM*, Tau fibril FP 6.1% and JMJD2E inh 3.1%.
For CCc1ccc(-c2csc(-c3c[nH]c4ccccc34)n2)cc1 the results were Tau fluor cs 12.5%, HPGD inh inconclusive, Tau ThT inhib 10.6%, ALDH1A1 block -3.0%, Tau fibril FP 2.9% and JMJD2E inh -5.0%.
For O=C(CCSc1nnc2scc(-c3ccccc3)n12)NCc1ccc2c(c1)OCO2 the results were Tau fluor cs -2.7%, HPGD inh inconclusive, Tau ThT inhib -17.3%, ALDH1A1 block -5.4%, Tau fibril FP 2.8% and JMJD2E inh -1.0%.
`CCOC(=O)c1cccc2c1-c1ccccc1/C2=N/O` gave Tau fluor cs inconclusive, HPGD inh -12.3%, Tau ThT inhib -22.5%, ALDH1A1 block 9.3%, Tau fibril FP inconclusive and JMJD2E inh -5.0%.
CO/N=C/c1ccc(Sc2ccccc2)c([N+](=O)[O-])c1 was read as Tau fluor cs inconclusive, HPGD inh -8.4%, Tau ThT inhib inconclusive, ALDH1A1 block -9.2%, Tau fibril FP -3.8% and JMJD2E inh -5.5%.
COc1cc(/C=N/Nc2nc3ccccc3s2)cc([N+](=O)[O-])c1O was read as Tau fluor cs 14.1µM*[quencher], Tau ThT inhib 1.78µM*, ALDH1A1 block -3.3%, Tau fibril FP -9.6% and JMJD2E inh -3.1%.
Screening CCCCC1=CC2=CC(=O)C(C)(OC(=O)CC)C(=O)C2=CN1Cc1ccccc1 (stereo unspecified) returned Tau fluor cs -6.4%[11.6 µM], HPGD inh -8.6%, Tau ThT inhib inconclusive, ALDH1A1 block 18.9%[13.5 µM], Tau fibril FP -3.7%[11.6 µM] and JMJD2E inh inconclusive.
Screening CCCCNC(=O)c1sc(=S)n(-c2ccccc2OC)c1N returned Tau fluor cs -6.5%, HPGD inh 31.6µM*, Tau ThT inhib -9.9%, ALDH1A1 block 8.91µM*, Tau fibril FP 3.3% and JMJD2E inh -9.8%.
Screening CCOc1ccc(NC(=O)CN2CCN(CC(=O)Nc3ccc(C(=O)OC)cc3)CC2)cc1 returned Tau fluor cs -4.0%, HPGD inh -12.7%, Tau ThT inhib -25.2%, ALDH1A1 block 7.08µM*, Tau fibril FP -3.0% and JMJD2E inh -6.0%.
For CC(OC(=O)c1nsc(Cl)c1Cl)C(=O)NCc1ccc2c(c1)OCO2 (stereo unspecified) the results were Tau fluor cs -1.1%, HPGD inh inconclusive, Tau ThT inhib -7.4%, ALDH1A1 block inconclusive, Tau fibril FP -0.8% and JMJD2E inh 9.2%.
Screening CC1(C)Cc2c(sc(NC(=S)NC(=O)c3ccccc3)c2C(=O)O)CO1 returned Tau fluor cs -12.0%, Tau ThT inhib inconclusive, ALDH1A1 block 22.4µM*, Tau fibril FP 0.1% and JMJD2E inh -9.4%.
`O=C(NCc1ccco1)c1ccc2c(c1)N(Cc1ccccc1)C(=O)CS2` gave Tau fluor cs -27.1%, HPGD inh -4.6%, Tau ThT inhib inconclusive, ALDH1A1 block -0.1%, Tau fibril FP -0.9% and JMJD2E inh -8.6%.
Screening COc1cc2[nH]c(=S)n(C3CCCC3)c(=O)c2cc1OC returned Tau fluor cs -23.3%, HPGD inh -2.6%, Tau ThT inhib -3.5%, ALDH1A1 block inconclusive, Tau fibril FP -4.0% and JMJD2E inh 3.6%.
c1csc(-c2nn3c(Cn4nnc5ccccc54)nnc3s2)c1 was read as Tau fluor cs -4.1%, HPGD inh inconclusive, Tau ThT inhib -7.2%, ALDH1A1 block inactive, Tau fibril FP 2.2% and JMJD2E inh inconclusive.
COc1ccc(-c2nc3c(Br)c(N)c(Br)cc3o2)cc1 was read as Tau fluor cs -19.2%, HPGD inh inconclusive, Tau ThT inhib inconclusive, ALDH1A1 block 14.1µM*, Tau fibril FP 2.9% and JMJD2E inh inconclusive.
CC(NC(=O)C1CCC(CNc2c(N3CCCCC3)c(=O)c2=O)CC1)c1ccccc1 (stereo unspecified) was read as Tau fluor cs -27.0%, Tau fibril FP -7.9% and JMJD2E inh 2.5%.
Screening COC(=O)c1ccc(NC(=O)c2cccc(OC)c2)cc1 returned Tau fluor cs -12.1%, HPGD inh 28.2µM*, Tau ThT inhib -9.7%, ALDH1A1 block inconclusive, Tau fibril FP -2.1% and JMJD2E inh 1.3%.
COc1ccc(C2c3sc(=O)[nH]c3SCC2C(N)=O)cc1 (stereo unspecified) was read as Tau fluor cs 1.2%, Tau ThT inhib 3.5%, Tau fibril FP -4.4% and JMJD2E inh -8.1%.
Screening O=S(=O)(c1ccc2c(c1)CCCN2)N1CCCC2CCCCC21 (stereo unspecified) returned Tau fluor cs inconclusive, Tau ThT inhib -16.0%, ALDH1A1 block -10.4%, Tau fibril FP 18.6% and JMJD2E inh -21.6%.
O=C(Nc1ccc(Oc2ccc(NC(=O)Nc3ccc([N+](=O)[O-])cc3)cc2)cc1)Nc1ccc([N+](=O)[O-])cc1 was read as Tau fluor cs 4.47µM*[quencher], Tau ThT inhib 6.31µM*, ALDH1A1 block 7.0%, Tau fibril FP 25.1µM* and JMJD2E inh -3.3%.
`CCc1ccc(C2C(C#N)=C(N)SC(N)=C2C#N)s1` gave Tau fluor cs inconclusive, HPGD inh 28.2µM*, Tau ThT inhib 14.1µM*, ALDH1A1 block inconclusive, Tau fibril FP inconclusive and JMJD2E inh inconclusive.
CC1(C)CC(=O)c2sc(NC(=O)CN3CCOCC3)nc2C1 was read as Tau fluor cs -2.5%, HPGD inh -6.1%, Tau ThT inhib -9.6%, ALDH1A1 block 20µM*, Tau fibril FP -0.5% and JMJD2E inh -6.4%.
Screening CC1CN(C(=O)c2ccc(COc3ccc(C(C)C)cc3)o2)CC(C)O1 (stereo unspecified) returned Tau fluor cs -11.3%, Tau ThT inhib inconclusive, ALDH1A1 block 28.2µM*, Tau fibril FP 1.8% and JMJD2E inh -9.6%.
CCN(CC)C(=O)c1c[nH]c2ccc(S(=O)(=O)Nc3cc(C)cc(C)c3)cc2c1=O was read as Tau fluor cs -15.2%, HPGD inh -2.6%, Tau ThT inhib -7.3%, ALDH1A1 block -2.7%, Tau fibril FP -12.7% and JMJD2E inh 31.6µM*.
